This is part of a sample that, as a whole, favours compounds with a hit. Of some 83,000 tested, about 20% had one in any assay.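 Growth was measured after 48 h exposure to one concentration of compound in 96-well plates. Values under 10 count as active.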 A number with no mark means an inactive call. The source made the active and inactive calls.

Holding throughout (assay): NCI-60 one-dose screen, 48 h (100 = growth as untreated, 0 = no growth, -100 = all killed)
What all share (conditions): 10 µM unless noted

The subject of test [1] is NCI-H23 lung.
The subject of test [2] is NCI-H226 lung.
For test [3], the system named is NCI-H322M lung.
Test [4] concerns HOP-62 NSCLC.
Test [5] relates to NCI-H460 lung.
Test [6] concerns HOP-92 NSCLC.
Test [7] deals with NCI-H522 lung.
The subject of test [8] is A549/ATCC NSCLC.
Test [9] has as its system 786-0 renal.
For test [10], the system named is DU-145 prostate.
The subject of test [11] is K-562 leukemia.
Test [12] relates to MALME-3M melanoma.
In test [13] the test system is MDA-MB-231 breast.
Test [14] deals with SF-268 CNS.
The subject of test [15] is SF-295 CNS.
Test [16] relates to SF-539 CNS.
Test [17] has as its system UACC-257 melanoma.
The test system of test [18] is RXF 393 renal.
For test [19], the system named is M14 melanoma.

As to `Cc1nc(Nc2ccc(NC(=S)Nc3ccccc3)cc2)c2ccccc2n1`, the growth in test [1] was 91.6%; in [2], 97.4%; in test [3] it was 103%; in test [4], 118%; in [5], 107%; in [6], 115%. Also, the growth is 105% in test [7]; 95.9% in test [8]; 103% in [9]; 125% in test [10]; 78.5% in test [11]; 99.5% in test [12]. Further, the growth was 97.6% in [13]; 111% in test [14]; 99.5% in test [15]; 100% in test [16]; 101% in test [17].
`CC12CC(C#N)CCC1O2` (centres undefined): the growth in [1] was 109%; in test [2], 115%; in [3], 127%; in [4], 108%; in [5], 103%; in test [6], 93%. Besides, the growth in test [7] is 109%; in [8], 100%; in [9] it was 102%; in test [10], 127%; in test [11], 101%; in test [12], 128%. Further, the growth in [13] was 104%; in test [18], 119%; in test [14], 110%; in test [16] it was 96.6%; in test [17], 98.3%; in test [19] it was 107%.
`CCN(CC)CCOc1ccc(/C(=C(\C)c2ccc(OC)c(F)c2)c2ccc(Cl)cc2)cc1`: the growth was 80.8% in [1]; 102% in test [2]; 85.1% in test [3]; 78.5% in test [4]; 61.1% in test [5]; 82% in [6]. Further, the growth in test [7] is 86.1%; in [8] it was 59.7%; in test [9], 68.2%; in test [10], 84%; in [11], 19%; in test [12], 55.9%. Also, the growth is 87.6% in [13]; 87.4% in test [14]; 61.6% in test [15]; 24.5% in [16]; 68.4% in test [17].
As for `Nc1nc(I)c2ncn(C3OC(CO)C(O)C3O)c2n1` (centres undefined), the growth is 112% in [1]; 91.6% in [2]; 105% in [3]; 95.8% in test [4]; 110% in test [5]; 223% in [6]. In addition, the growth is 88.9% in test [7]; 103% in [8]; 103% in [9]; 107% in test [10]; 118% in test [11]; 142% in test [12]. Also, the growth in [13] was 101%; in test [18], 78.4%; in test [14], 107%; in test [16], 102%; in test [17], 103%; in test [19], 102%.
For `O=C(O)C1C[C@](O)(c2ccc(F)cc2)[C@@H](c2ccc(F)cc2)O1` (some centres undefined), the growth was 91.4% in test [1]; 122% in test [2]; 121% in test [3]; 90.3% in test [4]; 101% in test [5]; 78.2% in test [6]. For the same compound, the growth in test [7] was 91.5%; in test [8] it was 112%; in [9] it was 95.6%; in test [10], 139%; in [11], 89.3%; in test [12], 113%. Moreover, the growth in test [13] was 115%; in [14], 117%; in test [15], 94.2%; in [16] it was 125%; in test [17] it was 111%.
Turning to `CNC(=O)c1cc(Oc2ccc3nc(Nc4cc(Cl)cc(Cl)c4)ccc3c2)ccn1`, the growth in test [1] was 70.6%; in test [2], 81.9%; in [3], 82.9%; in test [4] it was 72.1%; in test [5] it was 66.9%; in [6] it was 67.6%. Moreover, the growth in test [7] is 29.6%; in [8] it was 49.3%; in [9], 82.6%; in test [10], 78%; in test [11], 19.1%; in [12], 64.7%. The growth was 34.6% in test [13]; 92.4% in test [18]; 59.8% in test [14]; 47.1% in test [15]; 75.3% in [16]; 53.2% in test [17]. Besides, in test [19], the growth is 38.5%.
For `CCOC(=O)c1sc2ccc(NCc3nc[nH]c3C)cc2c1NC(=O)c1cc(OC)c(OC)c(OC)c1`, the growth in [1] is 85.7%; in test [2] it was 84.3%; in [3], 91%; in test [4], 93.9%; in test [5] it was 92.6%; in test [6], 75.1%. The growth in [7] was 84.8%; in test [8], 101%; in test [9], 84.8%; in test [10], 86.7%; in test [11] it was 44.2%; in test [12], 80.1%. Further, the growth in [13] is 73.3%; in [18], 79.2%; in [14] it was 98%; in [15], 97.3%; in [16], 91.7%; in test [19], 96.8%.
Regarding `CCOC(=O)Cc1csc2nc(-c3ccccc3)nn12`, the growth in test [1] was 97.9%; in test [2] it was 101%; in test [3], 125%; in test [4] it was 103%; in test [5], 108%; in test [6], 79.1%. Further, the growth is 103% in [7]; 105% in test [8]; 92% in [9]; 108% in test [10]; 128% in test [11]; 104% in [13]. Also, the growth in test [18] is 110%; in test [14], 105%; in test [15], 127%; in test [16], 95.6%; in test [17], 119%; in test [19] it was 104%.
Take `Cc1cccc(-c2cc(O)c(C(=O)N3CCOCC3)s2)c1`: the growth in [1] is 55.2%; in [2], 68%; in test [3] it was 63.6%; in test [4], 38.3%; in test [5] it was 17.7%; in test [6] it was 73.7%. The growth in test [7] is 0.179% (active); in [8], 37.7%; in test [9], 51.4%; in [10], 60.3%; in test [12], 52.6%; in [13] it was 56.7%. Also, the growth in test [18] is 62.9%; in test [14], 57.1%; in test [15] it was 37.9%; in [16] it was 33.6%; in test [17] it was 52.8%.
